Assay results taken from the supplement of paper PMC13380429.

Test system: Vero E6 infected with SARS-CoV-2
Experiment: inhibition of SARS-CoV-2 cytopathic effect; higher = more antiviral protection, active = above 15
Details: 48 h

Measured: inhibition of SARS-CoV-2 cytopathic effect

Cc1cc(OCc2nc(-c3ccccc3Cl)cs2)ccc1OCC(=O)O [GPR120-modulator-1]
inactive: 1 nM -0.13% | 8.33 nM 2.43% | 100 nM -1.19% | 833.33 nM -1.62% | 10000 nM -2.32%

C=C1/C(=C\C=C2/CCC[C@]3(C)[C@@H]([C@H](C)CC[C@@H](O)C(C)C)CC[C@@H]23)C[C@@H](O)C[C@@H]1O [tacalcitol]
inactive: 1 nM -1.15% | 8.33 nM -0.65% | 100 nM 1.63% | 833.33 nM 1.18% | 10000 nM 1.31%

NC(=O)NO [hydroxyurea]
inactive: 1 nM 0.66% | 8.33 nM -0.23% | 100 nM 0.03% | 833.33 nM 0.46% | 10000 nM 1.29%

CS(=O)(=O)Nc1ccc(Cc2noc(-c3ccc4[nH]cc(CCN)c4c3)n2)cc1
inactive: 1 nM -2.75% | 8.33 nM -0.95% | 100 nM -2.42% | 833.33 nM -1.18% | 10000 nM -1.18%

CCNC(=O)CCC/C=C\C[C@@H]1[C@@H](/C=C/[C@@H](O)CCc2ccccc2)[C@H](O)C[C@@H]1O [bimatoprost]
inactive: 1 nM -2.31% | 8.33 nM -0.42% | 100 nM -0.15% | 833.33 nM -0.88% | 10000 nM 3.04%

CCN(CC)c1ccc(/C=N/NC(=O)c2ccc(O)cc2)cc1
inactive: 1 nM -0.79% | 8.33 nM 2.18% | 100 nM 0.82% | 833.33 nM -0.79% | 10000 nM 0.11%

NC(=O)C1=CN([C@@H]2O[C@H](COP(=O)(O)OP(=O)(O)OC[C@H]3O[C@@H](n4cnc5c(N)ncnc54)[C@H](O)[C@@H]3O)[C@@H](O)[C@H]2O)C=CC1 [coenzyme-I]
inactive: 1 nM -3.2% | 8.33 nM -4.29% | 100 nM 1.16% | 833.33 nM 1.03% | 10000 nM 1.66%

CCCCCCCCC(=O)N[C@H](CN1CCCC1)[C@H](O)c1ccc2c(c1)OCCO2
inactive: 1 nM 3.01% | 8.33 nM 0.25% | 100 nM 2.54% | 833.33 nM 1.06% | 10000 nM 9.9%

Nc1cc(-c2ccncc2)c[nH]c1=O [amrinone]
inactive: 1 nM 3.03% | 8.33 nM 3.76% | 100 nM -3.46% | 833.33 nM -6.26% | 10000 nM 1.36%

CC[C@]12C=CCN3CC[C@@]4(c5cc([C@@]6(C(=O)OC)C[C@@H]7C[C@@H](C(C)(F)F)CN(Cc8c6[nH]c6ccccc86)C7)c(OC)cc5N(C)[C@H]4[C@@](O)(C(=O)OC)[C@@H]1OC(C)=O)[C@@H]32 [Vinflunine Ditartrate]
inactive: 1 nM 3.38% | 8.33 nM 3.35% | 100 nM 2.91% | 833.33 nM -2.99% | 10000 nM -3.92%

O=C1c2ccccc2-c2n[nH]c3cccc1c23 [pyrazolanthrone]
inactive: 1 nM -4.36% | 8.33 nM 0.82% | 100 nM -1.61% | 833.33 nM -1.07% | 10000 nM -5.91%

Oc1cc2c(cc1O)[C@@H]1c3ccc(O)c(O)c3OC[C@]1(O)C2 [hematoxylin]
inactive: 1 nM 1.9% | 8.33 nM 1.95% | 100 nM 0.48% | 833.33 nM 0.52% | 10000 nM 1.62%

N=C1CCCN1Cc1[nH]c(=O)[nH]c(=O)c1Cl [tipiracil]
inactive: 1 nM 2.52% | 8.33 nM 2.02% | 100 nM 0.58% | 833.33 nM -1.37% | 10000 nM 2.84%

O=C[C@H](O)[C@@H](O)[C@H](O)CO [xylose]
inactive: 1 nM 2.36% | 8.33 nM 1.7% | 100 nM -0.84% | 833.33 nM -1.64% | 10000 nM -4.41%

Cc1cc(NS(=O)(=O)c2ccc(N)cc2)no1 [sulfamethoxazole]
inactive: 1 nM 2.98% | 8.33 nM 0.81% | 100 nM 0.9% | 833.33 nM 0.68% | 10000 nM 0.81%

CC(C)CC(NC(=O)OCC1c2ccccc2-c2ccccc21)C(=O)O (stereo in doubt)
inactive: 1 nM 1.66% | 8.33 nM 2.4% | 100 nM 2.95% | 833.33 nM 3.51% | 10000 nM 0.68%

CN1CCN(C(c2ccccc2)c2ccc(Cl)cc2)CC1 (stereo not given) [chlorcyclizine]
inactive: 1 nM -1.24% | 8.33 nM 1.4% | 100 nM -0.05% | 833.33 nM -3.64% | 10000 nM -10.6%
